Here are results for 14 compounds from PubChem BioAssay (Tox21).

Experiment [1] can be described thus: qHTS RealTime-Glo MT Cell Viability Assay in HepG2 cells - 40 hour (AID 1224870). Note: nearly all actives have a fitted effect of over 50% in size. In outline: (§1)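 Real-time viability: cells seeded at 600 per well together with NanoLuc and cell-permeant prosubstrate, compounds added after 5 h incubation. Luminescence tracked at 0, 8, 16, 24, 32 and 40 h of exposure.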
(Quantitative high-throughput screening tests each substance at several concentrations.)

Experiment [2] is described as follows: A CellTox Green Cytotoxicity Assay to monitor cytotoxicity in HEK293 cells - 40 hour (AID 1224871). Note: nearly all actives have a fitted effect of over 45% in size. Note: potency is the fitted concentration of half-maximal effect. The method in brief: (§2)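 Real-time, in one plate: 600 HEK293 cells/well with dead-cell DNA dye, pinned compound after 5 h, 37 C incubation over 40 h; viable cells give no appreciable fluorescence.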
Experiment [3] is described as follows: qHTS RealTime-Glo MT Cell Viability Assay in HEK293 cells - 16 hour (AID 1224872). Note: nearly all actives have a fitted effect of over 50% in size. Note: potency is the fitted concentration of half-maximal effect. The method in brief:
(§3)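 Luminescence generated by NanoLuc from substrate produced by living HEK293 cells served as the viability signal. Each value reflects the reading at its stated time point during continuous 40 h compound exposure at 37 C.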

Experiment [4] can be described thus: qHTS RealTime-Glo MT Cell Viability Assay in HepG2 cells - 8 hour (AID 1224873). Note: nearly all actives have a fitted effect of over 55% in size. The method in brief: as §1
The nature of experiment [5]: A CellTox Green Cytotoxicity Assay to monitor cytotoxicity in HEK293 cells - 24 hour (AID 1224875). Note: nearly all actives have a fitted effect of over 45% in size. Note: potency is the fitted concentration of half-maximal effect. The method in brief: as §2
The nature of experiment [6]: qHTS RealTime-Glo MT Cell Viability Assay in HepG2 cells - 32 hour (AID 1224877). Note: nearly all actives have a fitted effect of over 55% in size. The method in brief:
(§4)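 Tox21 10K library screened in qHTS format on HepG2 cells carrying RealTime-Glo reagents. Compounds were added after a 5 h preincubation, and the luminescent signal from continuous culture was measured repeatedly during 40 h treatment.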

The nature of experiment [7]: A CellTox Green Cytotoxicity Assay to monitor cytotoxicity in HepG2 cells - 40 hour (AID 1224879). Note: nearly all actives have a fitted effect of over 40% in size. Note: potency is the fitted concentration of half-maximal effect. In outline:
(§5)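 Cytotoxicity was tracked as dead-cell DNA fluorescence in HepG2 cells treated with test compounds at 37 C; each time-point value comes from one kinetic series spanning 0, 8, 16, 24, 32 and 40 h.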

A short description of experiment [8]: A CellTox Green Cytotoxicity Assay to monitor cytotoxicity in HEK293 cells - 32 hour (AID 1224881). Note: nearly all actives have a fitted effect of over 40% in size. Note: potency is the fitted concentration of half-maximal effect. The method in brief: as §2
A short description of experiment [9]: A CellTox Green Cytotoxicity Assay to monitor cytotoxicity in HepG2 cells - 0 hour (AID 1224882). Note: nearly all actives have a fitted effect of over 35% in size. In outline: as §5
Experiment [10] is described as follows: A CellTox Green Cytotoxicity Assay to monitor cytotoxicity in HepG2 cells - 32 hour (AID 1224883). Note: nearly all actives have a fitted effect of over 50% in size. Note: potency is the fitted concentration of half-maximal effect. The method in brief: as §5
The nature of experiment [11]: A CellTox Green Cytotoxicity Assay to monitor cytotoxicity in HEK293 cells - 8 hour (AID 1224884). Note: nearly all actives have a fitted effect of over 35% in size. In outline: as §2
A short description of experiment [12]: qHTS RealTime-Glo MT Cell Viability Assay in HepG2 cells - 16 hour (AID 1224885). Note: nearly all actives have a fitted effect of over 50% in size. In outline: as §4
Experiment [13] in a line: qHTS RealTime-Glo MT Cell Viability Assay in HEK293 cells - 24 hour (AID 1224886). Note: nearly all actives have a fitted effect of over 50% in size. Note: potency is the fitted concentration of half-maximal effect. The method in brief: as §3
Experiment [14] is described as follows: qHTS RealTime-Glo MT Cell Viability Assay in HEK293 cells - 8 hour (AID 1224887). The method in brief:
(§6)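 Kinetic, non-lysing viability readout. Seed HEK293 (600/well) with reagent, incubate 5 h at 37 C/5% CO2, pin 23 nL compound in DMSO, incubate at 37 C, read luminescence at 0, 8, 16, 24, 32, 40 h.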

A short description of experiment [15]: A CellTox Green Cytotoxicity Assay to monitor cytotoxicity in HEK293 cells - 16 hour (AID 1224888). Note: nearly all actives have a fitted effect of over 35% in size. The method in brief:
as §2

Experiment [16] is described as follows: A CellTox Green Cytotoxicity Assay to monitor cytotoxicity in HepG2 cells - 16 hour (AID 1224876). Note: nearly all actives have a fitted effect of over 45% in size. The method in brief:
as §5

Experiment [17] can be described thus: qHTS RealTime-Glo MT Cell Viability Assay in HepG2 cells - 0 hour (AID 1224889). Note: nearly all actives have a fitted effect of over 50% in size. In outline:
as §4

A short description of experiment [18]: A CellTox Green Cytotoxicity Assay to monitor cytotoxicity in HepG2 cells - 24 hour (AID 1224878). Note: nearly all actives have a fitted effect of over 45% in size. Note: potency is the fitted concentration of half-maximal effect. In outline:
as §5

The nature of experiment [19]: qHTS RealTime-Glo MT Cell Viability Assay in HEK293 cells - 0 hour (AID 1224880). The method in brief:
as §6

The nature of experiment [20]: qHTS RealTime-Glo MT Cell Viability Assay in HEK293 cells - 40 hour (AID 1224874). Note: nearly all actives have a fitted effect of over 50% in size. Note: potency is the fitted concentration of half-maximal effect. Particulars: RealTime-Glo luminescence; max response: stronger effect = lower value. In outline:
as §6

Values joined by “and” are separate entries in the source; they are usually repeats but may differ in a detail not shown here. Equal entries are not always repeated. Records with an inconclusive call do not appear. Some compounds were tested as several samples or in several runs, with calls that do not always agree. Active and inactive are the calls of the source. Calls come from the whole dose curve; as a rule, active = well fitted curve in the direction sought with a large enough effect in the repeat runs; inconclusive = weak or mixed curves; inactive = no such curve, though single readings can be large; an effect the other way counts as inactive or inconclusive.
% is set by controls: 0 for no effect and ±100 for the full control effect.

As to `O=S(=O)(O)CCS`, the Potency entry in [1], in experiment [2], in experiment [3], in experiment [4], in experiment [5] and in [6] was “inactive” in each case. The Potency entry in [7], in [8], in experiment [9], in experiment [10], in experiment [11] and in experiment [12] was “inactive” throughout. Besides, the Potency entry in experiment [13], in [14] and in [15] was “inactive” in each case.
Turning to `CCCCCCCCC`, the Potency entry in [1], in experiment [2], in experiment [3], in experiment [4], in [5] and in [16] was “inactive” each time. In addition, the Potency entry in experiment [7], in experiment [8], in [9], in experiment [10], in [11] and in experiment [12] was “inactive” each time. Besides, the Potency entry in experiment [13], in [15] and in experiment [17] was “inactive” in each case.
Take `Cc1cc(O)cc(C)c1Cl`: the Potency result in [1], in [2], in [3], in experiment [4], in experiment [5] and in [16] was “inactive” in each case. The Potency result in experiment [6], in experiment [18], in experiment [7], in [19], in experiment [8] and in experiment [9] was “inactive” in each case. Besides, the Potency entry in experiment [10], in experiment [11], in [12], in experiment [13], in [14] and in experiment [15] was “inactive” throughout. Further, in experiment [17], the Potency result was “inactive”.
As to `Cc1cc(O)c2c(c1)C(=O)c1cc(O)cc(O)c1C2=O`, the Potency result in [1], in [2], in experiment [3], in experiment [4], in [5] and in experiment [16] was “inactive” in each case. The Potency entry in experiment [18], in [7], in [19], in experiment [8], in experiment [9] and in experiment [10] was “inactive” each time. The Potency result in experiment [11], in [12], in experiment [14], in experiment [15] and in experiment [17] was “inactive” in each case.
Regarding `Nc1c(S(=O)(=O)O)cc(Br)c2c1C(=O)c1ccccc1C2=O`, the Potency entry in experiment [1], in experiment [2], in experiment [3], in [4], in [5] and in [18] was “inactive” in each case. Moreover, the Potency entry in experiment [7], in experiment [8], in [9], in experiment [10], in experiment [11] and in experiment [12] was “inactive” throughout. The Potency entry in experiment [13], in experiment [15] and in experiment [17] was “inactive” throughout. Moreover, the max response in experiment [20] is 0.275% (inactive) and -15.6% (inactive).
`ClC1=C(Cl)C(Cl)(Cl)C(Cl)=C1Cl`: the Potency entry in experiment [1], in [4], in [16], in experiment [6], in [19] and in experiment [9] was “inactive” throughout. Moreover, the Potency entry in experiment [10], in [11], in experiment [12], in [14], in [15] and in [17] was “inactive” in each case. The Potency in [2] was 12.4 µM (active) and 34.7 µM (active); in experiment [5], 38.9 µM (active); in experiment [7], 22 µM (active); in experiment [8], 17.5 µM (active) and 34.7 µM (active).
Regarding `CCOC(=O)/C=C\C(=O)OCC`, the Potency entry in [1], in experiment [2], in [3], in [4], in experiment [5] and in experiment [6] was “inactive” in each case. Also, the Potency entry in [7], in experiment [19], in experiment [8], in experiment [9], in [10] and in experiment [11] was “inactive” throughout. In addition, the Potency result in experiment [12], in experiment [13], in [15] and in experiment [17] was “inactive” each time.
`CCCCCCCCCC(=O)O`: the Potency result in [1], in [2], in experiment [3], in [4], in [5] and in [18] was “inactive” each time. The Potency result in [7], in experiment [19], in experiment [8], in [9], in experiment [10] and in experiment [11] was “inactive” in each case. For the same compound, the Potency result in [12], in [13], in [14] and in experiment [15] was “inactive” each time.
In the case of `CC#C[C@]1(O)CC[C@H]2[C@@H]3CCC4=CC(=O)CCC4=C3[C@@H](c3ccc(N(C)C)cc3)C[C@@]21C`, the Potency result in [1], in experiment [2], in experiment [4], in experiment [5], in [18] and in experiment [7] was “inactive” in each case. In addition, the Potency result in [19], in [8], in [9], in experiment [10], in experiment [11] and in [12] was “inactive” in each case. The Potency result in [15] and in experiment [17] was “inactive” each time. Besides, the Potency in experiment [3], in experiment [20] and in experiment [13] was 49 µM (active) in each case.
For the compound `COC(=O)c1ccc(C(=O)OC)cc1`, the Potency result in [1], in experiment [4], in [5], in experiment [19], in experiment [8] and in experiment [9] was “inactive” throughout. Moreover, the Potency entry in experiment [11], in experiment [12], in [13], in [14], in [15] and in [17] was “inactive” throughout. For the same compound, the Potency is 15.7 µM (active) and inactive in experiment [2]; 35.1 µM (active) and inactive in experiment [3]; 22.2 µM (active) and inactive in [18]; 22.2 µM (active) and inactive in [7]; 19.8 µM (active) and inactive in [10].
With `C[C@@H](O)[C@H]1C(=O)N2C(C(=O)O)=C(S[C@@H]3CN[C@H](C(=O)N(C)C)C3)[C@H](C)[C@H]12`, the Potency entry in experiment [1], in experiment [2], in experiment [3], in experiment [4], in [5] and in experiment [16] was “inactive” each time. Besides, the Potency entry in experiment [6], in experiment [18], in [7], in experiment [19], in experiment [8] and in [9] was “inactive” each time. Besides, the Potency entry in [10], in experiment [11], in experiment [12], in [13], in experiment [14] and in experiment [15] was “inactive” each time. In addition, in experiment [17], the Potency entry was “inactive”.
For the compound `O=C(c1cc(O)c(O)c(O)c1)c1ccc(O)c(O)c1O`, the Potency entry in experiment [1], in experiment [2], in experiment [3], in experiment [4], in experiment [5] and in [16] was “inactive” in each case. Also, the Potency entry in experiment [6], in experiment [7], in experiment [8], in experiment [9], in experiment [10] and in experiment [11] was “inactive” in each case. In addition, the Potency result in experiment [12], in [13], in [14], in [15] and in experiment [17] was “inactive” throughout.
Consider `C/C=C(C)/C=C/C=C(C)C`, for which the Potency entry in experiment [1], in [2], in experiment [3], in experiment [4], in experiment [5] and in experiment [6] was “inactive” in each case. The Potency result in [18], in [7], in experiment [8], in experiment [9], in experiment [10] and in [11] was “inactive” throughout. Moreover, the Potency result in experiment [12], in experiment [13] and in [15] was “inactive” each time.
`Cc1ccc(C)c(C)c1`: the Potency entry in experiment [1], in experiment [2], in [3], in experiment [4], in experiment [5] and in experiment [16] was “inactive” each time. The Potency entry in experiment [6], in experiment [7], in experiment [8], in [9], in experiment [10] and in experiment [11] was “inactive” throughout. The Potency result in experiment [12], in [13] and in [15] was “inactive” throughout.
